GoLoco inh red – RGS12 GoLoco-Gai1 interaction inhibition; P63096; 230,000 tested, 0.44% active; Potency, µM (titrated, usually from 61.6 µM), inactives show at the highest dose activity, negative = inhibition, most hits filed as inhibitors; Gai1:RGS12 GoLoco peptide FP, rhodamine, 10 min; active = well fitted inhibition curve with a large enough effect, not every such curve was filed as active; inactive = no such curve, though single readings can be large or run the other way; note: potency is the fitted concentration of half-maximal effect; % is set by controls: 0 for no effect and ±100 for the full control effect; nearly all actives have a fitted effect of over 30% in size
TR SRC2 fluor cs – Texas Red fluorescence interference in TRb-SRC2 counter-screen; TRb/SRC2 Texas Red total fluorescence interference; Potency, µM (top dose mostly 106 µM), for the others: top-dose fluorescence change, negative = quenching; 280,000 tested, 0.29% active; AID 1479; active = well fitted curve in either direction with a large enough effect; inconclusive = small, poorly fitted or top-dose-only effect; note: potency is the fitted concentration of half-maximal effect; % is set by controls: 0 for no effect and ±100 for the full control effect
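Human TRβ ligand-binding domain (0.6 uM) and Texas Red SRC2 peptide (20 nM) in Tris buffer with 1 uM T3 and 5% DMSO were incubated with pinned compound for 5 hr at ambient temperature. Total fluorescence was computed as S + 2P (555/632 nm).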
MLL CXXC-DNA inh – inhibitors of human MLL CXXC domain-DNA interaction | Q03164 | MLL-CXXC / FITC-HOXA9 DNA fluorescence polarization | Potency, µM (doses to about 115 µM), without a hit: at the highest dose activity change, negative = inhibition, usual class: inhibitors | 290,000 tested, 0.037% active | AID 2662; active = well fitted inhibition curve with a large enough effect in the polarisation, with a control signal flat, not every such curve was filed as active; inconclusive = small, poorly fitted or top-dose-only effect, or effect the other way, or a change in a side signal; inactive = no such curve, though single readings can be large or run the other way; the % refers to the polarisation; note: potency is the fitted concentration of half-maximal effect
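Fluorescence polarization: 7 uM MLL-CXXC (stock) preincubated 5 min with compounds, then 50 nM fluorescein-HOX-A9 DNA (stock) added; 30 min ambient. Buffer 50 mM Tris-HCl pH 7.5, 50 mM NaCl, 1 mM DTT, 0.05% BSA.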
Menin-MLL TR inh – inhibitors of human menin-MLL interaction, mutant MLL peptide; O00255; Menin + Texas Red MLL mutant peptide, fluorescence polarization; Potency, µM (doses to about 61.6 µM), for the others: top-dose FP activity change, negative = inhibition, hits mostly inhibitors; 270,000 tested, 0.23% active; AID 1768; active = well fitted inhibition curve with a large enough effect in the polarisation, with a control signal flat, not every such curve was filed as active; inconclusive = small, poorly fitted or top-dose-only effect, or effect the other way, or a change in a side signal; inactive = no such curve, though single readings can be large or run the other way; the % refers to the polarisation; note: potency is the fitted concentration of half-maximal effect; % of control where 0% means no effect
Menin-MLL FL inh – menin-MLL binding inhibition, fluorescein peptide; AID 1766; FP activity change, % at 61.4 µM; 290,000 tested, under 10 active; Fluorescence polarization, fluorescein-MLL peptide displacement from menin; active = well fitted curve in the direction sought with a large enough effect in the polarisation, not every such curve was filed as active; inconclusive = small, poorly fitted or top-dose-only effect, or effect the other way, or a change in a side signal; inactive = no such curve, though single readings can be large or run the other way; the % refers to the polarisation; note: % of control where 0% means no effect
TRb-SRC2 inh – disrupts binding of human TR beta to SRC2; 280,000 tested, 0.065% active; P10828; TRbeta-SRC2 peptide binding, fluorescence polarization; receptor liganded with 1 µM T3; Potency, µM (doses to about 106 µM), without a hit: at the highest dose activity change, negative = inhibition, hits mostly inhibitors;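 note: potency is the fitted concentration of half-maximal effect; plate controls were bound peptide for no effect and peptide without receptor for full effect; nearly all actives have a fitted effect of over 50% in size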
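Each compound concentration gave % activity, normalized to unbound and bound Texas Red SRC2 controls, from polarization read after 5 hr ambient incubation with T3-loaded human TRb LBD.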
MLL CXXC Fl – inhibitors of human MLL CXXC domain-DNA interaction. shares compounds with MLL CXXC-DNA inh. MLL CXXC-DNA binding, fluorescein FP. Potency, µM (series often up to 345 µM), for inactives: top-dose activity change, negative = inhibition, usual class: inhibitors. 200 tested, 70% active. AID 624160; note: potency is the fitted concentration of half-maximal effect; nearly all actives have a fitted effect of over 80% in size
MLL CXXC FP-TR – inhibitors of human MLL CXXC domain-DNA interaction, Texas Red format; shares compounds with MLL CXXC-DNA inh; MLL CXXC-DNA binding, Texas Red fluorescence polarization; Potency, µM (titrated, usually from 345 µM), for inactives: at the top dose activity change, negative = inhibition, most hits filed as inhibitors; 200 tested, 40% active; note: potency is the fitted concentration of half-maximal effect; % is set by controls: 0 for no effect and ±100 for the full control effect; nearly all actives have a fitted effect of over 75% in size
MLL CXXC TRF – disrupts human MLL CXXC domain binding to DNA by HTRF | shares compounds with MLL CXXC-DNA inh | MLL CXXC-DNA binding, HTRF, biochemical | Potency, µM (titrated, usually from 172 µM), for the others: top-dose activity change, negative = inhibition, usual class: inhibitors | 210 tested, 30% active | AID 624162; note: % is set by controls: 0 for no effect and ±100 for the full control effect; nearly all actives have a fitted effect of over 80% in size
* = called active by the depositor; i = inactive; ? = inconclusive; · = not tested or not shown; [ ] = remark or other dose. Only some compounds are listed: those with a hit (about 0.5% of all), similar ones and a draw of the others. Unless noted, calls come from the whole dose curve; as a rule, active = well fitted curve in the direction sought with a large enough effect; inconclusive = small, poorly fitted or top-dose-only effect, or another doubt; inactive = no such curve, though single readings can be large; an effect the other way counts as inactive or inconclusive.

SMILES | GoLoco inh red | TR SRC2 fluor cs | MLL CXXC-DNA inh | Menin-MLL TR inh | Menin-MLL FL inh | TRb-SRC2 inh | MLL CXXC Fl | MLL CXXC FP-TR | MLL CXXC TRF
O=C(O)c1ccccc1-c1c2cc(Br)c(=O)c(Br)c-2oc2c(Br)c(O)c(Br)cc12 | · | 28µM*[fluorescent] | ? | ? | ? | ? | 0.63µM* | 5µM* | -62%
COc1ccc(C(=O)NC(=S)NNC(=O)Cc2cccs2)cc1 | 3% | -2% | 12% | 25% | 3 | -12% | · | · | ·
O=C(N/N=C/c1cccc(OCc2ccccc2)c1)c1cccs1 | 12% | -6% | 14% | ? | 3 | -1% | · | · | ·
CCn1c(CSc2n[nH]c(N)n2)nc2cc(C(=O)O)ccc21 | 3.5µM* | 35µM*[fluorescent] | 35µM* | ? | -26 | 28µM* | 113µM* | 113µM* | 7%
CCN1CCN(c2nc3c(C)cccn3c(=O)c2/C=C(\C#N)C(=O)NCCOC)CC1 | · | · | 32µM* | -2% | -5 | · | 8% | 5% | 42%
CSC1=C(C#N)C(=O)NC(c2ccccc2O)S1 (stereo not drawn) | -5% | -7% | 13µM* | · | 4 | 2% | 80µM* | 44% | ?
CCOC(=O)c1c(NC(C)=O)sc2c(OCCN(CC)CC)c(Br)ccc12 | 9% | -3%[53 µM] | 35µM* | ? | 2 | -1%[53 µM] | 113µM* | 5% | 2%
CCCCC1OC2(C)OC(=N)C1(C#N)C(C#N)(C#N)C2c1ccccc1 (stereo not drawn) | -17% | 11% | 22µM* | -27% | ? | -16% | 28µM* | ? | -5%
C=Cc1c(C)/c2[n-]/c1=C\c1[n-]c(c(CC)c1C)/C=c1\[n-]c3c(c1C)C(=O)C(C(=O)[O-])C=3c1[n-]c(c(C)c1CCC(=O)[O-])\C=2.[Cu].[Na+].[Na+] (stereo not drawn) | -5% | 25µM*[quencher] | ? | ? | -27 | 45µM* | 45µM* | 126µM* | 7.7µM*
O=C(O)c1ccc(NC2=C/C(=N/S(=O)(=O)c3ccccc3)c3ccccc3C2=O)cc1 | 1% | -9% | ? | ? | -5 | ? | ? | ? | 77%
Nc1c(C(=O)c2ccccc2)sc2snc(SCC(=O)c3ccccc3)c12 | 12% | -10% | ? | ? | ? | -3% | i | -5% | 11%
CCN(CC)CCNC(=O)CCn1c(=O)c2cccn2c2cccnc21 | · | -1% | · | · | · | 0% | · | · | ·
COc1ccc(NS(=O)(=O)c2ccc(Cl)s2)cn1 | 14% | -4% | ? | · | ? | -7% | 126µM* | 2% | 0%
CCn1cnc2scc(-c3ccccc3)c2c1=O | -12% | -4% | 14% | -16% | -1 | -8% | · | · | ·
CC(C)(C)C(O)/C(=C\c1ccc(Cl)cc1)n1cncn1 (stereo not drawn) | · | -1%[201 µM] | · | · | · | -6%[201 µM] | · | · | ·
Nc1ccc2cc3ccc(N)cc3nc2c1 | 6% | -9% | ? | -15% | ? | -2% | 1.1µM* | 36µM* | ?
CCc1sc(C(C2C(=O)CC(C)(C)CC2=O)C2C(=O)CC(C)(C)CC2=O)cc1[N+](=O)[O-] | 6% | -1% | ? | 5% | -4 | -3% | 0% | 113µM* | 31µM*
C#C[C@@]1(O)CC[C@@H]2[C@H]3CCC4=C/C(=N\O)CC[C@H]4[C@@H]3CC[C@]21CC | · | · | 10% | 11% | 1 | · | · | · | ·
OC(Cn1cncn1)(c1ccc(F)cc1)c1ccc(Cl)cc1 (stereo not drawn) | · | · | 89µM* | -6% | 1 | · | ? | -19% | -1%

Compound activity: PubChem BioAssay, National Center for Advancing Translational Sciences (NCATS)
